High-throughput results as filed in PubChem BioAssay.
RGS16-Gao HTS = modulators of RGS16 binding to Galphao, primary screen, biochemical, human proteins, multiplexed bead flow cytometry; Regulator of G-protein signaling 16 (Homo sapiens) + Guanine nucleotide-binding protein …; bead-based flow cytometry RGS16-Galphao binding, fluorescence; actives lie on both sides; binding response (% of control), % at 10 µM; 220,000 compounds, 0.38% hits;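 also: Galphao activated by GDP with aluminum fluoride before binding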
Avidin fluor = green autofluorescence of compounds with avidin beads – biophysical, 488/530 nm, flow cytometry, artefact control, profiling panel; compound fluorescence 488/530 nm; active compounds read high; 220,000 compounds, 0.38% hits; fluorescence (KMESF) at 10 µM; in the data active = fluorescence above about 47
RGS7-Gao reg = RGS7-Galphao binding modulators, primary screen, biochemical, multiplexed bead flow cytometry | Guanine nucleotide-binding protein G(o) subunit alpha (Homo sapiens), P09471 | actives lie on both sides | binding response (% of control), % at 10 µM | 220,000 compounds, 0.35% hits | AID 1439, 2008; in the data active = binding response below about 49% or above about 150%; inconclusive = no clear call, values can overlap the other calls; inactive = in between;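 also: fluorescent Galphao held in activated GDP-AlF4 state binding bead-coupled RGS7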
Target sequence (P09471 whole entry, looked up): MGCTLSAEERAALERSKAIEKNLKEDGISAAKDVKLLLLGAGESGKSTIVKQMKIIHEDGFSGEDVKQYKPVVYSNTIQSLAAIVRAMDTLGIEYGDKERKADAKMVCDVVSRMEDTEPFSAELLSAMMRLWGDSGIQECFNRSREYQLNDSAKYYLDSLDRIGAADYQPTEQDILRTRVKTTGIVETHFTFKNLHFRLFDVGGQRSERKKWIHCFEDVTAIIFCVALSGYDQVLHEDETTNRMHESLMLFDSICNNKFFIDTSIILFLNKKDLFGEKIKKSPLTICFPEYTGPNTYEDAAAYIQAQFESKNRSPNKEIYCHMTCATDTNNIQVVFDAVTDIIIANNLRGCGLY
GSH fluor = compound fluorescence on glutathione beads, profiling panel, artefact control, biophysical, 488/530 nm, flow cytometry; fluorescence (KMESF) at 10 µM; GSH beads flow cytometry, compound fluorescence 488/530 nm; active compounds read high; AID 1776, 2009; 190,000 compounds, 0.25% hits; in the data active = fluorescence above about 89;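 also: glutathione beads carrying GST-tagged Bcl family fusion proteins plus one bare bead set; values are compound well signal with DMSO vehicle wells as background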
RGS4-Gao reg = modulators of RGS4 binding to Galphao, primary screen, biochemical, multiplexed bead flow cytometry. Guanine nucleotide-binding protein G(o) subunit alpha (Homo sapiens), P09471. actives lie on both sides. binding response (% of control), % at 10 µM. 220,000 compounds, 0.33% hits; in the data active = binding response below about 49% or above about 150%; inactive = in between;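 also: fluorescent Galphao activated with aluminum fluoride binding bead-coupled RGS4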
RGS8-Gao = RGS8-Galphao binding modulators, primary screen, biochemical, multiplexed bead flow cytometry; Guanine nucleotide-binding protein G(o) subunit alpha (Homo sapiens), P09471; actives lie on both sides; response (percent of control binding), % at 10 µM; 220,000 compounds, 0.34% hits; AID 1423, 2008; in the data active = response below about 60% or above about 140%; inactive = in between;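 also: Galphao activated as the GDP aluminium fluoride complex binding bead-coupled RGS8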
RGS4-Gao HTS = modulators of RGS–Galpha-o binding, primary screen, biochemical, multiplexed beads, flow cytometry, RGS4/7/8/16/19; shares compounds with RGS16-Gao HTS; multiplexed bead flow cytometry; RGS4–Galpha-o binding response, % at 10 µM; 1,600 compounds, 99% hits; AID 1504, 2009;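 also: fluorescently labeled Galpha-o bound to GDP with aluminium fluoride binding biotinylated RGS beads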
Biotin-avidin = disruption of biotin probe capture by avidin, counter-screen for RGS protein interaction modulators, biochemical, flow cytometry, bead-based; 1,700 tested, under 10 active; shares compounds with RGS16-Gao HTS; inhibition, % at 10 µM; AID 1783, 2009; streptavidin beads, fluorescein-biotin binding;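 active = inhibition above 50%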;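 also: median green fluorescence of gated singlet beads compared with DMSO control wells; 0% = DMSO wells and 100% = complete loss of bead fluorescence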
RGS8-Gao confirm = RGS8-Galphao binding modulators, confirmation, biochemical, multiplexed bead flow cytometry, single concentration. shares compounds with RGS16-Gao HTS. bead-based flow cytometry RGS8-Galphao binding, fluorescence; actives lie on both sides. binding response (% of control), % at 10 µM. 1,700 compounds, 3% hits; in the data active = binding response below about 72% or above about 130%; inactive = in between;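 also: Galphao activated as GDP AlF4 complex before binding bead RGS8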
RGS7-Gao confirm = RGS7-Galphao binding modulators, confirmation, biochemical, multiplexed bead flow cytometry, single concentration | 1,700 compounds, 7.8% hits | AID 1837, 2009 | shares compounds with RGS16-Gao HTS | response (percent of control binding), % at 10 µM | bead-based flow cytometry RGS7-Galphao binding; actives lie on both sides; in the data active = response below about 75% or above about 130%; inactive = in between;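 also: fluorescent Galphao activated with GDP and aluminum fluoride binding bead-coupled RGS7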
RGS16-Gao single = modulators of RGS16-Galphao protein binding, confirmation, biochemical, single concentration, multiplexed bead flow cytometry. shares compounds with RGS16-Gao HTS. bead-based flow cytometry; actives lie on both sides. response (% of control binding), % at 10 µM. 1,700 compounds, 4% hits. AID 1838, 2009; in the data active = response below about 74% or above about 130%; inactive = in between;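 also: Galphao activated as the GDP aluminium fluoride complex binding bead-coupled RGS16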
RGS4-Gao single = modulators of RGS4-Galphao protein binding, confirmation, biochemical, single concentration, multiplexed bead flow cytometry; shares compounds with RGS16-Gao HTS; actives lie on both sides; binding response (% of control), % at 10 µM; 1,700 compounds, 4% hits; AID 1840, 2009; in the data active = binding response below about 74% or above about 130%; inactive = in between
RGS19-Gao single = regulators of RGS19-Galphao binding, confirmation, biochemical, single point, multiplexed bead flow cytometry | bead-based flow cytometry RGS19-Galphao binding; actives lie on both sides | 1,700 compounds, 5% hits | response (percent of control binding), % at 10 µM | shares compounds with RGS16-Gao HTS; in the data active = response below about 50% or above about 160%; inactive = in between;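 also: 100% = no compound control and 0% = blank background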
Target sequence (P09471 whole entry, looked up): as above
Target sequence (P49795 whole entry, looked up): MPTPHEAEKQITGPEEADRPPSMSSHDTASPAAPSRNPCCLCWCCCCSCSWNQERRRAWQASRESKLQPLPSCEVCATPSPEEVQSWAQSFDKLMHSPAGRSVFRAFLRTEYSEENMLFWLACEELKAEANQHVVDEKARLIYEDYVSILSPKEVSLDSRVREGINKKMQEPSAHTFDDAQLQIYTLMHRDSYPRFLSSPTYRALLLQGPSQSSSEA
The depositor's hits bear a star; ? = inconclusive; . = no result shown; [ ] = another dose, or the depositor's remark. An excerpt weighted towards active compounds, which were near 1.2% of everything screened. Unless noted, no rule for the calls is given here.

SMILES	RGS16-Gao HTS	Avidin fluor	RGS7-Gao reg	GSH fluor	RGS4-Gao reg	RGS8-Gao	RGS4-Gao HTS	Biotin-avidin	RGS8-Gao confirm	RGS7-Gao confirm	RGS16-Gao single	RGS4-Gao single	RGS19-Gao single
Nc1nn(-c2ccccc2)nc1C(=O)OCc1ccccc1	112	10	?	.	110	104	.	.	.	.	.	.	.
CC(C)N(NC(=O)c1cccc2ccccc12)C(C)C	175*[activator]	23	147	11	144	151*[activator]	144*	1	102	103	98	100	103
COc1cc2c(cc1OC)C(C(=O)NCc1cccnc1)C(c1cccnc1)N(C)C2=O (stereo not given)	110	174*	170*[activator]	26	119	97	119*	.	.	.	.	.	.
Cc1c(C(=O)NCc2ccc3c(c2)OCO3)oc2ccccc12	22*	4	89	59	92	70	92*	-1	107	105	111	104	118
COc1ccc(NC(=O)CC2SC(=N)N(c3ccccc3)C2=O)c(OC)c1 (stereo not given)	-5.4*	-1	4.1*	16	4.8*	8.2*	.	-3	99	90	96	96	96
COc1cc(CC(=O)N2CCc3ccccc32)cc(OC)c1OC	.	.	.	44	146	.	.	2	100	99	98	98	98
C/C(=N\NC(=O)c1[nH]c2c([N+](=O)[O-])cc(C)cc2c1-c1ccccc1)c1cccnc1	98	4	99	20	101	100	.	.	.	.	.	.	.
Cc1cc(Cl)ccc1N=c1ssnc1Cl	19*	8	107	7	83	77	83*	-1	87	93	78	97	55
Cn1c(=O)c2c(nc(NCCCO)n2Cc2cccc(C(F)(F)F)c2)n(C)c1=O	75	1	98	36	97	94	.	.	.	.	.	.	.
O=C(COC(=O)CCC(=O)c1cccs1)NC1CC1	100	10	?	19	94	99	.	.	.	.	.	.	.
CCN(CC)c1ccc(N=Cc2ccc([N+](=O)[O-])o2)cc1	20*	2	56	8	69	71	69*	-1	93	76	91	85	86
CC(C)CN1CCN(Cc2ccc(CN3CCCCC3)s2)CC1CCO (stereo not given)	105	2	90	10	94	97	.	.	.	.	.	.	.
Cc1cc(C(=O)NN)c(Cl)cc1Cl	13*	0	?	.	21*	27*	.	2	111	107	107	105	107
O=S(=O)(CCc1ccccc1)N1CCOCC1	-85	8	68	9	48*	69	.	-1	97	81	91	84	88
CCn1c(Cc2ccccc2)nnc1SCC(=O)Nc1ccc2c(c1)OCO2	101	9	102	45	101	100	.	.	.	.	.	.	.
Cc1cc(=O)oc2cc(Oc3ccc([N+](=O)[O-])cc3[N+](=O)[O-])ccc12	25*	8	91	9	93	75	93*	1	104	103	109	103	123
CCCCOCCCNC(=O)C1CCCCC1	66	4	51	31	84	55*	84*	0	107	104	111	104	102
Cc1ccc(N(CCC#N)C(=O)CCl)cc1C	21*	9	92	7	95	80	95*	0	101	102	103	104	107
CN1C(=O)/C(=C/c2ccccc2OCc2cccc(F)c2)N(C)C1=S	.	.	.	36	.	.	.	2	100	99	101	99	97
CC(=O)Nc1ccccc1C(=O)C(=O)Nc1ccc(C)c(C)c1	251*[activator]	16	109	6	110	127	110*	-1	100	107	104	105	88
CCOC(=O)Cc1cc(-c2ccc(O)cc2)nc2ccc3ccccc3c12	72	8	95	27	93	93	.	.	.	.	.	.	.
C/C(Cc1ccccc1)=N\NC(=O)CNC(=O)COc1cccc(C)c1	101	6	?	.	99	100	.	.	.	.	.	.	.
Cc1c(NS(=O)(=O)N2CCCC2)c(=O)n(-c2ccccc2)n1C	96	7	102	48	97	101	.	.	.	.	.	.	.
COc1ccc(C(=O)CCC(=O)Nc2cccnc2)cc1	-5.4*	0	2.6*	9	0.8*	6.2*	.	-1	101	98	102	99	101
O=C(CNCCN1CCOCC1)Nc1ccccc1Sc1ccccc1	227*[activator]	13	120	5	110	132	110*	0	99	88	99	94	78
O=C(Nc1nnc(-c2ccccc2Cl)o1)c1cc2cc([N+](=O)[O-])ccc2s1	17*	8	92	5	94	83	94*	.	.	.	.	.	.
CCOC(CCc1c(C)nc(NC(C)=O)[nH]c1=O)OCC	103	6	?	.	102	98	.	.	.	.	.	.	.
